# Source: article PMC8384837, “Expanding the binding specificity for RNA recognition by a PUF domain”
# Tests used:
# Test in all cases: yeast three-hybrid, YBZ-1, SC-Leu-His + 0.5 mM 3-AT, 4 days
# Details in all cases: tags: N-Gal4 AD-HA kept; label: inside an RPR1-promoter hybrid RNA with tandem MS2 sites; ssRNA
# PUM1 PUF domain R5-RSD = PUM1 PUF domain R5-RSD (Homo sapiens, UniProt Q14671 828-1176, C1007R;R1008S;Q1011D)
# Summary of the method: (§1)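 Sequencing with Illumina followed PCR amplification of the repeat regions from transformants grown four days on SC-Leu (input) or SC-Leu-His + 0.5 mM 3-AT (selection). The transformants were strain YBZ-1 with a LexA–MS2 coat fusion and a HIS3 reporter, carrying Pumilio-1 PUF domain libraries and matching RNA elements. The interaction score is the log change in variant frequency from input to selection, computed in log2 with a pseudocount of 1 for absent variants.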
# PUM1 PUF domain R5-SGT = PUM1 PUF domain R5-SGT (Homo sapiens, UniProt Q14671 828-1176, C1007S;R1008G;Q1011T)
# Chain of PUM1 PUF domain R5-SGT (Q14671 828-1176 C1007S/R1008G/Q1011T): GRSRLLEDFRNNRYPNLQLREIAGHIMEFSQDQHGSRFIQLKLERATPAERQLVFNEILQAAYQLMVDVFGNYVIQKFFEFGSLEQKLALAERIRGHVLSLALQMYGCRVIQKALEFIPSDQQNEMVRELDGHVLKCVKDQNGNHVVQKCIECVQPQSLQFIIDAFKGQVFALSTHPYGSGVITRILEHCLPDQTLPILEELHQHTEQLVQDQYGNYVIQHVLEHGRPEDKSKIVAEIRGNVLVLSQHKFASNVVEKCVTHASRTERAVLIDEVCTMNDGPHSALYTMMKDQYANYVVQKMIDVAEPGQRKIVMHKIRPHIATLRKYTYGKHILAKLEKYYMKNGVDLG
# Summary of the method: as §1
# PUM1 PUF domain R8-FYR = PUM1 PUF domain R8-FYR (Homo sapiens, UniProt Q14671 828-1176, N1122F;Q1126R)
# Chain of PUM1 PUF domain R8-FYR (Q14671 828-1176 N1122F/Q1126R): as the sequence (Q14671 828-1176 C1007S/R1008G/Q1011T) above, with S180C, G181R, T184Q, N295F, Q299R counted along it
# Summary of the method: as §1
# PUM1 PUF domain R8-KFD = PUM1 PUF domain R8-KFD (Homo sapiens, UniProt Q14671 828-1176, N1122K;Y1123F;Q1126D)
# Chain of PUM1 PUF domain R8-KFD (Q14671 828-1176 N1122K/Y1123F/Q1126D): as the sequence (Q14671 828-1176 C1007S/R1008G/Q1011T) above, with S180C, G181R, T184Q, N295K, Y296F, Q299D counted along it
# Summary of the method: as §1
# PUM1 PUF domain R8-KHT = PUM1 PUF domain R8-KHT (Homo sapiens, UniProt Q14671 828-1176, N1122K;Y1123H;Q1126T)
# Chain of PUM1 PUF domain R8-KHT (Q14671 828-1176 N1122K/Y1123H/Q1126T): as the sequence (Q14671 828-1176 C1007S/R1008G/Q1011T) above, with S180C, G181R, T184Q, N295K, Y296H, Q299T counted along it
# Summary of the method: as §1
# PUM1 PUF domain R5-RHC = PUM1 PUF domain R5-RHC (Homo sapiens, UniProt Q14671 828-1176, C1007R;R1008H;Q1011C)
# Chain of PUM1 PUF domain R5-RHC (Q14671 828-1176 C1007R/R1008H/Q1011C): as the sequence (Q14671 828-1176 C1007S/R1008G/Q1011T) above, with S180R, G181H, T184C counted along it
# Summary of the method: as §1
# PUM1 PUF domain R8-MHR = PUM1 PUF domain R8-MHR (Homo sapiens, UniProt Q14671 828-1176, N1122M;Y1123H;Q1126R)
# Chain of PUM1 PUF domain R8-MHR (Q14671 828-1176 N1122M/Y1123H/Q1126R): as the sequence (Q14671 828-1176 C1007S/R1008G/Q1011T) above, with S180C, G181R, T184Q, N295M, Y296H, Q299R counted along it
# Summary of the method: as §1
# PUM1 PUF domain R3-SRS = PUM1 PUF domain R3-SRS (Homo sapiens, UniProt Q14671 828-1176, C935S;Q939S)
# Chain of PUM1 PUF domain R3-SRS (Q14671 828-1176 C935S/Q939S): as the sequence (Q14671 828-1176 C1007S/R1008G/Q1011T) above, with C108S, Q112S, S180C, G181R, T184Q counted along it
# Summary of the method: as §1
# PUM1 PUF domain R4-WAC = PUM1 PUF domain R4-WAC (Homo sapiens, UniProt Q14671 828-1176, N971W;H972A;Q975C)
# Chain of PUM1 PUF domain R4-WAC (Q14671 828-1176 N971W/H972A/Q975C): as the sequence (Q14671 828-1176 C1007S/R1008G/Q1011T) above, with N144W, H145A, Q148C, S180C, G181R, T184Q counted along it
# Summary of the method: as §1
# PUM1 PUF domain R2-LWT = PUM1 PUF domain R2-LWT (Homo sapiens, UniProt Q14671 828-1176, N899L;Y900W;Q903T)
# Chain of PUM1 PUF domain R2-LWT (Q14671 828-1176 N899L/Y900W/Q903T): as the sequence (Q14671 828-1176 C1007S/R1008G/Q1011T) above, with N72L, Y73W, Q76T, S180C, G181R, T184Q counted along it
# Summary of the method: as §1
# PUM1 PUF domain R3-GPC = PUM1 PUF domain R3-GPC (Homo sapiens, UniProt Q14671 828-1176, C935G;R936P;Q939C)
# Chain of PUM1 PUF domain R3-GPC (Q14671 828-1176 C935G/R936P/Q939C): as the sequence (Q14671 828-1176 C1007S/R1008G/Q1011T) above, with C108G, R109P, Q112C, S180C, G181R, T184Q counted along it
# Summary of the method: as §1
# PUM1 PUF domain R4-GPM = PUM1 PUF domain R4-GPM (Homo sapiens, UniProt Q14671 828-1176, N971G;H972P;Q975M)
# Chain of PUM1 PUF domain R4-GPM (Q14671 828-1176 N971G/H972P/Q975M): as the sequence (Q14671 828-1176 C1007S/R1008G/Q1011T) above, with N144G, H145P, Q148M, S180C, G181R, T184Q counted along it
# Summary of the method: as §1
# PUM1 PUF domain R5-IYH = PUM1 PUF domain R5-IYH (Homo sapiens, UniProt Q14671 828-1176, C1007I;R1008Y;Q1011H)
# Chain of PUM1 PUF domain R5-IYH (Q14671 828-1176 C1007I/R1008Y/Q1011H): as the sequence (Q14671 828-1176 C1007S/R1008G/Q1011T) above, with S180I, G181Y, T184H counted along it
# Summary of the method: as §1
# PUM1 PUF domain R3-DWR = PUM1 PUF domain R3-DWR (Homo sapiens, UniProt Q14671 828-1176, C935D;R936W;Q939R)
# Chain of PUM1 PUF domain R3-DWR (Q14671 828-1176 C935D/R936W/Q939R): as the sequence (Q14671 828-1176 C1007S/R1008G/Q1011T) above, with C108D, R109W, Q112R, S180C, G181R, T184Q counted along it
# Summary of the method: as §1
# PUM1 PUF domain R3-WYG = PUM1 PUF domain R3-WYG (Homo sapiens, UniProt Q14671 828-1176, C935W;R936Y;Q939G)
# Chain of PUM1 PUF domain R3-WYG (Q14671 828-1176 C935W/R936Y/Q939G): as the sequence (Q14671 828-1176 C1007S/R1008G/Q1011T) above, with C108W, R109Y, Q112G, S180C, G181R, T184Q counted along it
# Summary of the method: as §1
# PUM1 PUF domain R3-IWT = PUM1 PUF domain R3-IWT (Homo sapiens, UniProt Q14671 828-1176, C935I;R936W;Q939T)
# Chain of PUM1 PUF domain R3-IWT (Q14671 828-1176 C935I/R936W/Q939T): as the sequence (Q14671 828-1176 C1007S/R1008G/Q1011T) above, with C108I, R109W, Q112T, S180C, G181R, T184Q counted along it
# Summary of the method: as §1
# PUM1 PUF domain R3-ARD = PUM1 PUF domain R3-ARD (Homo sapiens, UniProt Q14671 828-1176, C935A;Q939D)
# Chain of PUM1 PUF domain R3-ARD (Q14671 828-1176 C935A/Q939D): as the sequence (Q14671 828-1176 C1007S/R1008G/Q1011T) above, with C108A, Q112D, S180C, G181R, T184Q counted along it
# Summary of the method: as §1
# PUM1 PUF domain R1-RHR = PUM1 PUF domain R1-RHR (Homo sapiens, UniProt Q14671 828-1176, S863R;R864H;Q867R)
# Chain of PUM1 PUF domain R1-RHR (Q14671 828-1176 S863R/R864H/Q867R): as the sequence (Q14671 828-1176 C1007S/R1008G/Q1011T) above, with S36R, R37H, Q40R, S180C, G181R, T184Q counted along it
# Summary of the method: as §1
# PUM1 PUF domain R5-GMI = PUM1 PUF domain R5-GMI (Homo sapiens, UniProt Q14671 828-1176, C1007G;R1008M;Q1011I)
# Chain of PUM1 PUF domain R5-GMI (Q14671 828-1176 C1007G/R1008M/Q1011I): as the sequence (Q14671 828-1176 C1007S/R1008G/Q1011T) above, with S180G, G181M, T184I counted along it
# Summary of the method: as §1
# PUM1 PUF domain R5-LNL = PUM1 PUF domain R5-LNL (Homo sapiens, UniProt Q14671 828-1176, C1007L;R1008N;Q1011L)
# Chain of PUM1 PUF domain R5-LNL (Q14671 828-1176 C1007L/R1008N/Q1011L): as the sequence (Q14671 828-1176 C1007S/R1008G/Q1011T) above, with S180L, G181N, T184L counted along it
# Summary of the method: as §1
# Chain of PUM1 PUF domain R5-RSD (Q14671 828-1176 C1007R/R1008S/Q1011D): as the sequence (Q14671 828-1176 C1007S/R1008G/Q1011T) above, with S180R, G181S, T184D counted along it
sequence,measurement,setting,value
GGCUAGAACUAGUGGAUCCCCCGGCGCCCGGCGGCUCGAGCCCGGGUAAGUGUCAAUAGUCUGCAUGCCGCCGGGCGCCAUGCCUGCAGGUCGACUCUAGAAAACAUG,binding signal,PUM1 PUF domain R5-RSD,2.74 log2 enrichment (interaction score)
GGCUAGAACUAGUGGAUCCCCCGGCGCCCGGCGGCUCGAGCCCGGGUAAGUGUGAAUAGUCUGCAUGCCGCCGGGCGCCAUGCCUGCAGGUCGACUCUAGAAAACAUG,binding signal,PUM1 PUF domain R5-SGT,2.85 log2 enrichment (interaction score)
GGCUAGAACUAGUGGAUCCCCCGGCGCCCGGCGGCUCGAGCCCGGGUAAGCGUAAAUAGUCUGCAUGCCGCCGGGCGCCAUGCCUGCAGGUCGACUCUAGAAAACAUG,binding signal,PUM1 PUF domain R8-FYR,5.29 log2 enrichment (interaction score)
same,binding signal,PUM1 PUF domain R8-KFD,5.69 log2 enrichment (interaction score)
same,binding signal,PUM1 PUF domain R8-KHT,4.89 log2 enrichment (interaction score)
GGCUAGAACUAGUGGAUCCCCCGGCGCCCGGCGGCUCGAGCCCGGGUAAGUGUAAAUAGUCUGCAUGCCGCCGGGCGCCAUGCCUGCAGGUCGACUCUAGAAAACAUG,binding signal,PUM1 PUF domain R5-RHC,3.15 log2 enrichment (interaction score)
same,binding signal,PUM1 PUF domain R8-FYR,5.38 log2 enrichment (interaction score)
same,binding signal,PUM1 PUF domain R8-MHR,3.92 log2 enrichment (interaction score)
same,binding signal,PUM1 PUF domain R3-SRS,4.33 log2 enrichment (interaction score)
same,binding signal,PUM1 PUF domain R4-WAC,3.2 log2 enrichment (interaction score)
same,binding signal,PUM1 PUF domain R2-LWT,1.6 log2 enrichment (interaction score)
same,binding signal,PUM1 PUF domain R3-GPC,2.57 log2 enrichment (interaction score)
same,binding signal,PUM1 PUF domain R4-GPM,2.8 log2 enrichment (interaction score)
same,binding signal,PUM1 PUF domain R5-IYH,4.47 log2 enrichment (interaction score)
same,binding signal,PUM1 PUF domain R3-DWR,0.88 log2 enrichment (interaction score)
GGCUAGAACUAGUGGAUCCCCCGGCGCCCGGCGGCUCGAGCCCGGGUAAGUGUAAGUAGUCUGCAUGCCGCCGGGCGCCAUGCCUGCAGGUCGACUCUAGAAAACAUG,binding signal,PUM1 PUF domain R3-SRS,2.81 log2 enrichment (interaction score)
same,binding signal,PUM1 PUF domain R3-WYG,3.09 log2 enrichment (interaction score)
same,binding signal,PUM1 PUF domain R3-IWT,3.1 log2 enrichment (interaction score)
same,binding signal,PUM1 PUF domain R3-ARD,4.51 log2 enrichment (interaction score)
same,binding signal,PUM1 PUF domain R3-DWR,1.12 log2 enrichment (interaction score)
GGCUAGAACUAGUGGAUCCCCCGGCGCCCGGCGGCUCGAGCCCGGGUAAGUGUAAUUAGUCUGCAUGCCGCCGGGCGCCAUGCCUGCAGGUCGACUCUAGAAAACAUG,binding signal,PUM1 PUF domain R3-SRS,1.65 log2 enrichment (interaction score)
same,binding signal,PUM1 PUF domain R3-WYG,4.81 log2 enrichment (interaction score)
same,binding signal,PUM1 PUF domain R3-GPC,2.82 log2 enrichment (interaction score)
same,binding signal,PUM1 PUF domain R3-DWR,3.53 log2 enrichment (interaction score)
GGCUAGAACUAGUGGAUCCCCCGGCGCCCGGCGGCUCGAGCCCGGGUAAGUGUAAAGAGUCUGCAUGCCGCCGGGCGCCAUGCCUGCAGGUCGACUCUAGAAAACAUG,binding signal,PUM1 PUF domain R2-LWT,2.4 log2 enrichment (interaction score)
GGCUAGAACUAGUGGAUCCCCCGGCGCCCGGCGGCUCGAGCCCGGGUAAGUGUAAAUCGUCUGCAUGCCGCCGGGCGCCAUGCCUGCAGGUCGACUCUAGAAAACAUG,binding signal,PUM1 PUF domain R1-RHR,2.88 log2 enrichment (interaction score)
GGCUAGAACUAGUGGAUCCCCCGGCGCCCGGCGGCUCGAGCCCGGGUAAGUGUAAAAAGUCUGCAUGCCGCCGGGCGCCAUGCCUGCAGGUCGACUCUAGAAAACAUG,binding signal,PUM1 PUF domain R2-LWT,5.62 log2 enrichment (interaction score)
GGCUAGAACUAGUGGAUCCCCCGGCGCCCGGCGGCUCGAGCCCGGGUAAGUGUUAAUAGUCUGCAUGCCGCCGGGCGCCAUGCCUGCAGGUCGACUCUAGAAAACAUG,binding signal,PUM1 PUF domain R5-RHC,5.98 log2 enrichment (interaction score)
same,binding signal,PUM1 PUF domain R5-GMI,2.18 log2 enrichment (interaction score)
same,binding signal,PUM1 PUF domain R5-LNL,3.35 log2 enrichment (interaction score)
same,binding signal,PUM1 PUF domain R5-RSD,2.65 log2 enrichment (interaction score)
GGCUAGAACUAGUGGAUCCCCCGGCGCCCGGCGGCUCGAGCCCGGGUAAGUGUAAAUUGUCUGCAUGCCGCCGGGCGCCAUGCCUGCAGGUCGACUCUAGAAAACAUG,binding signal,PUM1 PUF domain R1-RHR,2.91 log2 enrichment (interaction score)
GGCUAGAACUAGUGGAUCCCCCGGCGCCCGGCGGCUCGAGCCCGGGUAAGUGUACAUAGUCUGCAUGCCGCCGGGCGCCAUGCCUGCAGGUCGACUCUAGAAAACAUG,binding signal,PUM1 PUF domain R4-WAC,2.99 log2 enrichment (interaction score)
